# FBW7 act: FBW7 E3 ligase activators, primary screen, biochemical, AlphaScreen, human; F-box/WD repeat-containing protein 7 (Homo sapiens), Q969H0; AlphaScreen FBW7–phospho-cyclin E peptide binding, activator screen; normalized activity (activation), % at 26.1 µM; hit rate 0.13% among 650,000; AID 1259310, 2017; in the data active = normalized activity above about 1.9%;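 note: purified mutant Fbw7 with reduced substrate affinity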
# TEAD-YAP block: TEAD-YAP interaction inhibition, primary screen, TEAD-YAP interaction inhibitor project, luminescence, HEK-TIYL cells; hit rate 1.4% among 640,000; TEAD-Gal4/YAP UAS-luciferase luminescence; AID 1259422, 2018; inhibition, % at 9.12 µM; in the data active = inhibition above about 32%
# GPR151 ag: activators of human GPR151, primary screen, cell-based, PathHunter beta-arrestin, luminescence; AID 1508602, 2020; hit rate 1% among 650,000; PathHunter beta-arrestin GPR151 cells; activation, % at 11.2 µM; in the data active = activation above about 4.9%
# Target sequence (Q8TDV0 whole entry, looked up): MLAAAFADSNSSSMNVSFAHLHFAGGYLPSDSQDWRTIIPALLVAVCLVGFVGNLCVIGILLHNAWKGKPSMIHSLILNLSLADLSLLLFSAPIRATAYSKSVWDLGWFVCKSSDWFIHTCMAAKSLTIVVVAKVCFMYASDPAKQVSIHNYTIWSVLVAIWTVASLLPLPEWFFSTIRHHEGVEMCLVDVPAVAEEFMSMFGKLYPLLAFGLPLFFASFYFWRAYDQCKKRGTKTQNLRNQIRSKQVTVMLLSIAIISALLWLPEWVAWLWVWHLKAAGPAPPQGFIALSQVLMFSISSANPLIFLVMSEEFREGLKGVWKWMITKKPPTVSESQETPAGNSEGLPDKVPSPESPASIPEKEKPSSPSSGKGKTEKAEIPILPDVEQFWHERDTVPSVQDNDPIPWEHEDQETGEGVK
# MITF primary: MITF inhibitors, primary screen, biochemical, AlphaScreen, human; Microphthalmia-associated transcription factor (Homo sapiens), O75030; AlphaScreen MITF homodimerization, bead proximity signal; inhibition, % at 2.6 µM; hit rate 0.91% among 650,000; AID 1259374, 2018; in the data active = inhibition above about 50%
# A number is an active result; i = inactive. Only some compounds are listed: those with a hit (about 3.4% of all), similar ones and a draw of the others.
SMILES,FBW7 act,TEAD-YAP block,GPR151 ag,MITF primary
Cc1ccnc(NC(=O)/C=C/c2cccs2)c1,i,55,i,i
COC(=O)C1=CN(Cc2ccc(Cl)cc2)C=C(C(=O)OC)C1c1ccccc1OC(C)C,2.1,i,i,i
Cc1ccc(/C=N/NC(=O)c2cc(C(C)C)[nH]n2)cc1,i,36.0,i,i
Nc1ncnc(Nc2ccc(N=Nc3ccccc3)cc2)c1[N+](=O)[O-],i,i,i,i
CC(=O)c1ccc(-c2nnc(CCC(=O)N(C)CCc3ccccc3)o2)s1,i,i,i,i
COC(=O)C(Cc1ccccc1)NC(=O)C(Cc1ccccc1)NC(=O)OCc1ccccc1 (centres undefined),i,i,i,i
O=C(CCN1CCN(c2ccccc2)CC1)N/N=C/c1ccc(O)c(O)c1O,i,i,i,70
O=C(c1cccc(Cl)c1)N1CCN(Cc2c[nH]c3ccccc23)CC1,i,i,i,i
CCn1c(=O)cc(SCC(=O)NC(C)C)c2ccccc21,i,i,i,i
Cc1[nH]n(-c2ccccc2)c(=O)c1/C=N/NC(=O)C1COc2ccccc2O1 (centres undefined),i,36,i,i
Cc1ccc2c(C)nc(Nc3nc(C)c(C)c(=O)[nH]3)nc2c1,i,44,i,i
CC(C)c1nccn1CC1CCN(C(=O)c2ccccc2Cl)CC1,i,33,i,i
CC1CCc2sc3ncnc(N4CCN(CCc5ccccc5)CC4)c3c2C1 (centres undefined),i,i,i,i
CC(=O)NS(=O)(=O)c1ccc(NC(=O)Cc2cccs2)cc1,i,i,i,i
Fc1cc(-c2nc(Nc3ccc(-n4cnc(-c5ccccn5)c4)cc3)ncc2F)cc(N2CCOCC2)c1,i,54,i,i
O=C(O)C1Nc2ccc(OC(F)(F)F)cc2C2C=CCC12 (centres undefined),i,i,i,75
Cc1sc(NC(=O)Cc2cccs2)nc1-c1ccc2c(c1)CC(C)N2S(C)(=O)=O (centres undefined),i,52,i,i
COc1cccc(/C=C2/NC(=O)N(c3ccccc3)C2=O)c1O,i,35,i,i
O=C1CCCN1c1ccc(S(=O)(=O)Nc2ccc(Cl)c(Cl)c2)cc1,i,46,i,i
O=C(COc1ccc(Br)cc1)Nc1ccccn1,i,62,i,i
CNC(=O)c1ccccc1Nc1cc(Nc2ccc(C(=O)N3CC[C@H](O)C3)cc2OC)ncc1C(F)(F)F,i,33.1,i,i
COc1ccc(Br)cc1C1C(C#N)=C(N)Oc2cc3c(cc21)OCO3 (centres undefined),i,47,i,i
COc1cccc(/C=c2\sc3nc4ccccc4n3c2=O)c1,i,45,i,i
O=C(Nc1ccc([N+](=O)[O-])cc1)c1ccc(N2C(=O)c3ccc([N+](=O)[O-])cc3C2=O)cc1,i,i,i,i
O=[N+]([O-])c1ccc(CN2CCC(N3CCCCCC3)CC2)cc1,i,i,i,i
SMILES,FBW7 act,TEAD-YAP block,GPR151 ag,MITF primary
CCOc1ccc(CN2CCN(Cc3cccc(Oc4ccccc4)c3)CC2)cc1,i,i,i,i
Cc1ccc(/C=C2/SC(=S)N(c3ccc(CC(=O)O)cc3)C2=O)o1,i,i,i,59
C=CCNC(=O)c1cc2c(=O)n3cc(C)ccc3nc2n(CCCOCC)c1=N,i,i,i,i
CCOc1cccc2c1NC(c1ccc(C(=O)O)cc1)C1CC=CC21 (centres undefined),i,i,i,59
O=C(Nc1c(F)cccc1F)c1ccccc1I,i,i,i,i
Nc1ncnc(N2CCCCCC2)c1[N+](=O)[O-],i,49,i,i
COc1ccccc1N1CCN(c2ncc(C(=O)Nc3cccc(C(F)(F)F)c3)c3ccccc23)CC1,i,i,i,i
COc1ccc(C2=NOC(C(=O)NCc3ccc(F)cc3)C2)cc1OC (centres undefined),i,49.6,i,i
COc1ccc(/C=C2\C(=O)Nc3ccc(Br)cc32)cc1,i,i,i,i
N#CCCn1cc(/C=N/O)c(-c2ccccc2)n1,i,i,i,i
COc1ccc(N2C(N)=C(C#N)C(c3ccc(OC)c(OC)c3)C3=C2CC(C)(C)CC3=O)cc1 (centres undefined),i,40.0,i,i
Cc1sc2nc(SCC(=O)Nc3ccccc3N3CCOCC3)nc(N)c2c1C,i,43.1,i,i
C[C@@H](C(=O)OCC(=O)Nc1ccc([N+](=O)[O-])cc1C#N)N1C(=O)C2CCCCC2C1=O (some centres undefined),i,i,i,i
CC(C)(C)c1ccc(C(=O)Nc2ccc(O)cc2C(=O)O)cc1,i,34,i,i
Cc1ccc(C)n1-c1ccc(C(=O)NCc2ccccc2)cc1,i,i,i,i
COc1ccc(-c2cnn3c(NCCN(C)C)ccnc23)cc1OC,i,i,i,i
O=[N+]([O-])c1cc(CN2CCCCC2)c(O)c2ncccc12,i,i,i,73.0
CN(C)S(=O)(=O)c1ccc(S(=O)(=O)NCc2ccncc2)cc1,i,43.2,i,i
Cc1ccc(-n2nnnc2-c2nc3ccccc3s2)cc1,i,i,i,i
Cc1cc(C(=O)N/N=C/c2cc(N=Nc3ccccc3)ccc2O)n[nH]1,i,61.6,i,i
CCOc1cc(/C=C2/SC(=Nc3ccccc3)NC2=O)ccc1O,i,52,i,i
Cc1ccccc1OCC(=O)Nc1ccc(-c2cc3ccccc3oc2=O)c(C)c1,i,45,i,i
O=C(NCc1ccc(Cl)cc1)c1noc2c1COc1ccccc1-2,i,i,i,i
Cc1cc(C(=O)Nc2ccc3c(c2)OCCO3)cs1,i,41,i,i
CC(C)n1cnc2c(NCc3ccccc3)nc(N3CCN(Cc4ccc5c(c4)OCO5)CC3)nc21,i,i,i,i
SMILES,FBW7 act,TEAD-YAP block,GPR151 ag,MITF primary
COc1ccc(C(=O)Nc2cc(C)ccc2O)cc1,i,44,i,i
COc1cc(N)ccc1NC(=O)c1ccc(Cl)cc1,i,i,i,i
COc1ccc(-c2nc(NCCc3ccc(O)cc3)c3ncn(-c4ccsc4)c3n2)cc1,i,55.5,i,i
CCSc1nc2c(c(=O)[nH]c(=O)n2C)n1CCCc1ccccc1,i,i,i,i
OCCCNc1cc(-c2ccccn2)nc(-c2ccccn2)n1,i,i,i,115
Cc1[nH]c2ccccc2c(=O)c1C(=O)/C=C/c1ccccc1,i,93,i,i
Cc1cc2c(cc(C(=O)NCCc3ccccc3)n2C)s1,i,58,i,i
CCOCCCn1c(=S)[nH]c2cc(C(=O)N3CCN(Cc4ccc5c(c4)OCO5)CC3)ccc2c1=O,i,43.0,i,i
Cc1ccc(-n2c(SCC(=O)N3CCCC3)nc3c(sc(=S)n3-c3ccccc3C)c2=O)cc1,i,i,i,i
CCOc1ccccc1C(=O)NCc1ccc(C)cc1,i,i,i,i
CNC(=O)c1ccccc1Nc1cc(Nc2ccc(N3CCOCC3)cc2)ncc1C(F)(F)F,i,75,i,i
C=CCNc1nc2c(c(=O)n(C)c(=O)n2C)n1CCCCCC,i,47,i,i

# Assay outcomes deposited in PubChem by The Scripps Research Institute Molecular Screening Center.
